The results in this text go back to paper PMC7862700, “An all-to-all approach to the identification of sequence-specific readers for epigenetic DNA modifications on cytosine”.

Assay in all cases: DAPPL (digital affinity profiling via proximity ligation, sequencing); 10 mM Tris-HCl pH 7.5, 50 mM NaCl, 1 mM DTT, 4% glycerol, room temperature, 30 min; GST-TFs on glutathione beads, 16-mer random dsDNA library, 0.1% formaldehyde crosslink after washing; high values mean tight binding
Holding throughout (conditions): protein: recombinant; tags: N-terminal GST; dsDNA, one strand shown

The target of one assay is T1, GABPA (Homo sapiens, UniProt Q06546 1-454).
T1 sequence: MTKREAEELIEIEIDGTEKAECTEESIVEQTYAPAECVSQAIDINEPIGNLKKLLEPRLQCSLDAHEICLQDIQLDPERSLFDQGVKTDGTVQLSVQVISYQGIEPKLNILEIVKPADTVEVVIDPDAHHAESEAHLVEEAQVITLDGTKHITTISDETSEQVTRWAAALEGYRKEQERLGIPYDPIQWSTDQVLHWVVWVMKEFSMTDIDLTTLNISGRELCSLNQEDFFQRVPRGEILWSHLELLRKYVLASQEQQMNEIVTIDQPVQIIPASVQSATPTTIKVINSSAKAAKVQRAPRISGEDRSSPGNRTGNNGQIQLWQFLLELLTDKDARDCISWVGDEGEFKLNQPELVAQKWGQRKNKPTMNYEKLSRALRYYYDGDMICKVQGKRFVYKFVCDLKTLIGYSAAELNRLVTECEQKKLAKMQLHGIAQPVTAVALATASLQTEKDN
The procedure, abridged: (§1)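 Sequencing on an Illumina NextSeq500 followed washing, crosslinking with 0.1% formaldehyde, proximity ligation (BsaI/T4 ligase, 1 h, 37 °C) and PCR amplification of pools that had been incubated for 30 min at room temperature with 200 nmole of a random double-stranded 16-mer DNA library in Tris/NaCl/DTT/glycerol buffer. Each pool held DNA-barcoded human transcription factors, expressed in yeast as GST fusions and captured on glutathione beads, plus a tag-only sample. Binding signal is a hexamer's read frequency for a factor divided by its frequency in the tag-only sample.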

A further assay deals with T2, ERG (Homo sapiens, UniProt P11308 1-479).
T2 sequence: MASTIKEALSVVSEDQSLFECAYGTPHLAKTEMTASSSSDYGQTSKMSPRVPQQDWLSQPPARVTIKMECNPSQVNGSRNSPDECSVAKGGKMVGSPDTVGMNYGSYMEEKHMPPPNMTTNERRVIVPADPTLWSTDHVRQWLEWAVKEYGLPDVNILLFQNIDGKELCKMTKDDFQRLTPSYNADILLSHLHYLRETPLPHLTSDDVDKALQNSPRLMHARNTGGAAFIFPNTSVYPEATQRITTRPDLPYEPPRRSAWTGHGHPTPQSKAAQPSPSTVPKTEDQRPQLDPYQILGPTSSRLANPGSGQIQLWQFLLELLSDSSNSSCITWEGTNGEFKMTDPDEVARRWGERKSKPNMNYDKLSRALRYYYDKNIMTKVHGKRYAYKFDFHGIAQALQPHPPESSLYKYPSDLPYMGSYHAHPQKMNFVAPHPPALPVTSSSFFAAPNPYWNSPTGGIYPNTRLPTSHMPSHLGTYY
The procedure, abridged: as §1

A further assay has as its target ETV5 (Homo sapiens, UniProt P41161 1-510). The procedure, abridged:
as §1

The target in a further assay is ELF4 (Homo sapiens, UniProt Q99607 1-663). The method in brief:
as §1

A further assay concerns the target T3, ELK4 (Homo sapiens, UniProt P28324-2 1-405).
T3 sequence: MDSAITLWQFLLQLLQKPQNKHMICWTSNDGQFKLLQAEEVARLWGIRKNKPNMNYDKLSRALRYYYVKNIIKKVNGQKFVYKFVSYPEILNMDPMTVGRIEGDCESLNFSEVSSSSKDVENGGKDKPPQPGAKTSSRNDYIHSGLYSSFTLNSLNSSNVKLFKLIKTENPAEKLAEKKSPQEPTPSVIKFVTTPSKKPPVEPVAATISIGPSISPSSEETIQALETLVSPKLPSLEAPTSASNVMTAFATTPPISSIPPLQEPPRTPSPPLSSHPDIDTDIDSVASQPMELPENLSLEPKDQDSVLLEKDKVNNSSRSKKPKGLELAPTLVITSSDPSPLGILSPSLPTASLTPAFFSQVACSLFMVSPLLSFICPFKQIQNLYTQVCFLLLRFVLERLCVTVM
The procedure, abridged: as §1

The next assay concerns the target T4, ETV3L (Homo sapiens, UniProt Q6ZN32 1-361).
T4 sequence: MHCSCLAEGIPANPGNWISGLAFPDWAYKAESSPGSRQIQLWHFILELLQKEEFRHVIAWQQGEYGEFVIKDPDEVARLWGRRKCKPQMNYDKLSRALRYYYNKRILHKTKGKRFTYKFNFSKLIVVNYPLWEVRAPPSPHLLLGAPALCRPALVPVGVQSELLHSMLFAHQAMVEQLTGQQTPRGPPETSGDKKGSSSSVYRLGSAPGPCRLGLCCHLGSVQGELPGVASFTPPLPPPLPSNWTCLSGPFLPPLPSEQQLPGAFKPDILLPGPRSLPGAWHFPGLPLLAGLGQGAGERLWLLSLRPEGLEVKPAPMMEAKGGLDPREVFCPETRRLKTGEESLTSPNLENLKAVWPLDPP
The method in brief: as §1

For another assay, the target named is T5, ETV7 (Homo sapiens, UniProt Q9Y603 1-341).
T5 sequence: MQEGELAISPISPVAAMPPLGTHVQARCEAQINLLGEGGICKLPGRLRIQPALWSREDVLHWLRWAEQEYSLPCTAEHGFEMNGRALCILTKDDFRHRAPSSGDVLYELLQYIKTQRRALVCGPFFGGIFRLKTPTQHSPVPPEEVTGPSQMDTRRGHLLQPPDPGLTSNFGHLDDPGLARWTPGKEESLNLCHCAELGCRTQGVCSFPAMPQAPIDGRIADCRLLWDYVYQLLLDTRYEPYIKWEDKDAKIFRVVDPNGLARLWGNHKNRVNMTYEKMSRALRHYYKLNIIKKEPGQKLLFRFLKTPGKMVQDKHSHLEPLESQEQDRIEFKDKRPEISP
The method in brief: as §1

A further assay concerns the target ETV6 (Homo sapiens, UniProt P41212 1-452). The procedure, abridged:
as §1

Chain of ELF4 (Q99607 whole entry): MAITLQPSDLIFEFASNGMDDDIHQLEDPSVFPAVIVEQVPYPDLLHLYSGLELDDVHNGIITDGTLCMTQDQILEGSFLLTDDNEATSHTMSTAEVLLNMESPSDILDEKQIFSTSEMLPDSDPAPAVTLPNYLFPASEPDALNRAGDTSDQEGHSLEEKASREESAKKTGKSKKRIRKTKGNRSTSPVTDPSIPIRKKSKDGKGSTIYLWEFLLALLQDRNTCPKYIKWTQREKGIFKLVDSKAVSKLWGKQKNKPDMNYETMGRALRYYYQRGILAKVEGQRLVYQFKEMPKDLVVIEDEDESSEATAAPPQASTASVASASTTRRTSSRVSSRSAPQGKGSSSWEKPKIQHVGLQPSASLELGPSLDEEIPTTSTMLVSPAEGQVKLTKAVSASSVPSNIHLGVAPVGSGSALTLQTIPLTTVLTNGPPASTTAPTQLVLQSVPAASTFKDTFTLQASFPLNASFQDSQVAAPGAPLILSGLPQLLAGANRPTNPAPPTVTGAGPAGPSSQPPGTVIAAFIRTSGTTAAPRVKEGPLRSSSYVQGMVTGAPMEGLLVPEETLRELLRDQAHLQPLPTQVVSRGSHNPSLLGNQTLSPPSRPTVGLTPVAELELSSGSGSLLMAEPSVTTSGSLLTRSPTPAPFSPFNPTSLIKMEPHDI
Chain of ETV6 (P41212 whole entry): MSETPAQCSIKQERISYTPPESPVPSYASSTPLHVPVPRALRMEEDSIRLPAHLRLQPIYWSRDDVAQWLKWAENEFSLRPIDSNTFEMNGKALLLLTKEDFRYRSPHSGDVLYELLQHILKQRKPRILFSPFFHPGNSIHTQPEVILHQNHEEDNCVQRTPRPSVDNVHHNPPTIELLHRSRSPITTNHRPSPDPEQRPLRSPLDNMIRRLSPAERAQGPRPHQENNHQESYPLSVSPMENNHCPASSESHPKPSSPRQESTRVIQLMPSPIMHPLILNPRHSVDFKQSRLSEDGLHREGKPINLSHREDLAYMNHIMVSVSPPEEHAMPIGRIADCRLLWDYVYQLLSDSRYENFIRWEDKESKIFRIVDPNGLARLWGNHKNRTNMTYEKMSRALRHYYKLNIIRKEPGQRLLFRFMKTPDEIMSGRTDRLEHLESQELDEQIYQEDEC
Chain of ETV5 (P41161 whole entry): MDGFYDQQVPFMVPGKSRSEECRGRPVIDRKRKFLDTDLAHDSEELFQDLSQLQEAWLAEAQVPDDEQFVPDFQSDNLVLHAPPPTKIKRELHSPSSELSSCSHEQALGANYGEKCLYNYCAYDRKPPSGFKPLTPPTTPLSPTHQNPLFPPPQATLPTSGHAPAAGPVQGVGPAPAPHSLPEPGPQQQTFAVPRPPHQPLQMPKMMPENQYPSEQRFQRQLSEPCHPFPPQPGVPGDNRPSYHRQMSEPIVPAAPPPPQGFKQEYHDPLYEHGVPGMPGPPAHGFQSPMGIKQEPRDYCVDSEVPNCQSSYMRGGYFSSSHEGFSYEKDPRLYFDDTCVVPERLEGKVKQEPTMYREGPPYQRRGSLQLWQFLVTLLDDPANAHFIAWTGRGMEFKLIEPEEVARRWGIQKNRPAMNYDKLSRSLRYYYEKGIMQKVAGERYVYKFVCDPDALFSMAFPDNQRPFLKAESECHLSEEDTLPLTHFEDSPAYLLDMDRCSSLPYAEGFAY

For the sequence GTGCCC, the binding signal with GABPA is 1.01 fold enrichment (6-mer frequency, TF over GST control); in the assay with ERG, 1.08 fold enrichment (6-mer frequency, TF over GST control); with ETV5, 1.08 fold enrichment (6-mer frequency, TF over GST control); with ELF4 it was 1.03 fold enrichment (6-mer frequency, TF over GST control); in the assay with ELK4, 1.07 fold enrichment (6-mer frequency, TF over GST control); with ETV3L, 1 fold enrichment (6-mer frequency, TF over GST control). Besides, the binding signal with ETV7 was 1.01 fold enrichment (6-mer frequency, TF over GST control); with ETV6, 1 fold enrichment (6-mer frequency, TF over GST control).
